The source of these data is PubChem BioAssay (NCI).

The nature of test [1]: NCI Yeast Anticancer Drug Screen. Data for the rad50 strain (AID 155).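 Further: 0% = growth of vehicle-only cultures of the same strain.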 The conditions noted are these: S. cerevisiae rad50 strain growth inhibition, stronger effect = higher value. A digest of the protocol: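 Readout: growth inhibition relative to vehicle-treated cultures. Compound exposure was carried out in a genetically defined yeast strain deficient in DNA damage repair.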
Test [2] can be described thus: NCI Yeast Anticancer Drug Screen. Data for the mec2-1 strain (AID 157). The conditions noted are these: S. cerevisiae mec2-1 strain, stronger effect = higher value. A digest of the protocol: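 Yeast mec2-1 mutant treated with compound. Readout: growth inhibition vs vehicle controls.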
A short description of test [3]: NCI Yeast Anticancer Drug Screen. Data for the sgs1 mgt1 strain (AID 161).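 Further: 0% = growth of cultures given vehicle only.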 Particulars: S. cerevisiae sgs1 mgt1 strain, stronger effect = higher value. The procedure, abridged:
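Mutant yeast exposed to compound; growth scored against vehicle-only wells.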

A short description of test [4]: NCI Yeast Anticancer Drug Screen. Data for the cln2 rad14 strain (AID 165).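 Further: 0% = growth equal to vehicle treated cultures.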 Particulars: S. cerevisiae cln2 rad14 strain, stronger effect = higher value. The procedure, abridged:
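cln2 rad14 yeast strain; compound exposure; growth inhibition read vs vehicle controls.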

A short description of test [5]: NCI Yeast Anticancer Drug Screen. Data for the bub3 strain (AID 167). Particulars: S. cerevisiae bub3 mutant strain, stronger effect = higher value. The procedure, abridged: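 Readout: yeast growth inhibition, expressed relative to vehicle-only wells. The test organism is a mutant strain from a panel with lesions in DNA repair or checkpoint genes.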
Test [6] in a line: NCI Yeast Anticancer Drug Screen. Data for the mlh1 rad18 strain (AID 175). Particulars: S. cerevisiae mlh1 rad18 strain growth inhibition, stronger effect = higher value. A digest of the protocol: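 Yeast w/ defined DNA-repair lesions; compound exposure; growth vs vehicle controls → % inhibition.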
Where [7] appears, read: at 5.0 µM (retest, dose inferred, filed as 0.5).
Setting [8] is: at 50.0 µM (retest, dose inferred, filed as 5.0).

This is part of a sample that, as a whole, favours compounds with a hit. Of some 79,000 tested, about 15% had one in any assay. A number with no mark means an inactive call. Activity calls are given as the source filed them. No stated cut-off is given here; in the data, active means growth inhibition above about 70%; inactive means the rest.

As to `N=C(N)c1ccc(-c2ccc(-c3ccc(C(=N)N)cc3)o2)cc1`, the growth inhibition in test [1] (setting [7]) was 17%; in test [1] (setting [8]), 88% (active); in test [1] (at 50.0 µM) it was 94.8% (active); in test [2] (setting [7]), -6%; in test [2] (setting [8]), 52%; in test [2] (at 50.0 µM), 89% (active). Besides, the growth inhibition is 1% in test [3] (setting [7]); 61% in test [3] (setting [8]); 90.3% (active) in test [3] (at 50.0 µM); -2% in test [4] (setting [7]); 35% in test [4] (setting [8]); 75.5% (active) in test [4] (at 50.0 µM). The growth inhibition in test [5] (setting [7]) was 4%; in test [5] (setting [8]), 62%; in test [5] (at 50.0 µM), 92.8% (active); in test [6] (setting [7]), -10%; in test [6] (setting [8]), 76% (active); in test [6] (at 50.0 µM), 92.2% (active).

Turning to `COc1ccccc1C1c2cc3c(cc2OC(C)(O)C1C)OCO3` (configuration not stated), the growth inhibition was -5% in test [1] (setting [7]); 60% in test [1] (setting [8]); 85% (active) in test [1] (at 50.0 µM); -4% in test [2] (setting [7]); 49% in test [2] (setting [8]); 58.4% in test [2] (at 50.0 µM). For the same compound, the growth inhibition in test [3] (setting [7]) was 1%; in test [3] (setting [8]), 61%; in test [3] (at 50.0 µM), 86.3% (active); in test [4] (setting [7]), -3%; in test [4] (setting [8]), 53%; in test [4] (at 50.0 µM) it was 74.2% (active). Further, the growth inhibition is 0% in test [5] (setting [7]); 49% in test [5] (setting [8]); 66.8% in test [5] (at 50.0 µM); 0% in test [6] (setting [7]); 75% (active) in test [6] (setting [8]); 85.5% (active) in test [6] (at 50.0 µM).

As to `Fc1cccc2c1cc1ccc3cccc4ccc2c1c34`, the growth inhibition in test [1] (setting [7]) is -1%; in test [1] (setting [8]) it was -11%; in test [1] (at 50.0 µM), 89.2% (active); in test [2] (setting [7]), 0%; in test [2] (setting [8]), -6%; in test [2] (at 50.0 µM), 40.4%. Besides, the growth inhibition in test [3] (setting [7]) is -5%; in test [3] (setting [8]) it was -14%; in test [3] (at 50.0 µM), 83.5% (active); in test [4] (setting [7]), -3%; in test [4] (setting [8]), -4%; in test [4] (at 50.0 µM) it was 61.7%. In addition, the growth inhibition in test [5] (setting [7]) is 0%; in test [5] (setting [8]), -6%; in test [5] (at 50.0 µM), 87.5% (active); in test [6] (setting [7]) it was -5%; in test [6] (setting [8]), -6%; in test [6] (at 50.0 µM), 91.2% (active).

For the compound `CCCc1nc2ccccc2c(=O)n1/N=C/c1ccccc1O`, the growth inhibition in test [1] (setting [7]) is 4%; in test [1] (setting [8]) it was -5%; in test [1] (at 50.0 µM) it was 44.2%; in test [2] (setting [7]), -1%; in test [2] (setting [8]) it was -1%; in test [2] (at 50.0 µM) it was 47.9%. The growth inhibition in test [3] (setting [7]) was 4%; in test [3] (setting [8]) it was -1%; in test [3] (at 50.0 µM), 72.4% (active); in test [4] (setting [7]), -4%; in test [4] (setting [8]) it was -2%; in test [4] (at 50.0 µM), 53.8%. Also, the growth inhibition in test [5] (setting [7]) is -2%; in test [5] (setting [8]), -2%; in test [5] (at 50.0 µM) it was 82.5% (active); in test [6] (setting [7]), -2%; in test [6] (setting [8]), 2%; in test [6] (at 50.0 µM), 71% (active).

On to `CN(C)CCC(=O)N1C/C(=C\c2ccc(Cl)c(Cl)c2)C(=O)/C(=C/c2ccc(Cl)c(Cl)c2)C1`, for which the growth inhibition in test [1] (setting [7]) is 98% (active); in test [1] (setting [8]), 97% (active); in test [1] (at 50.0 µM) it was 91.7% (active); in test [2] (setting [7]), 99% (active); in test [2] (setting [8]), 98% (active); in test [2] (at 50.0 µM), 89.8% (active). In addition, the growth inhibition is 99% (active) in test [3] (setting [7]); 97% (active) in test [3] (setting [8]); 88.2% (active) in test [3] (at 50.0 µM); 98% (active) in test [4] (setting [7]); 98% (active) in test [4] (setting [8]); 90% (active) in test [4] (at 50.0 µM). The growth inhibition is 99% (active) in test [5] (setting [7]); 98% (active) in test [5] (setting [8]); 91.3% (active) in test [5] (at 50.0 µM); 99% (active) in test [6] (setting [7]); 97% (active) in test [6] (setting [8]); 88.9% (active) in test [6] (at 50.0 µM).

In the case of `NNc1c(Cl)cc(Cl)cc1Cl`, the growth inhibition was 44% in test [1] (setting [7]); 93% (active) in test [1] (setting [8]); 98.2% (active) in test [1] (at 50.0 µM); -16% in test [2] (setting [7]); 97% (active) in test [2] (setting [8]); 98.9% (active) in test [2] (at 50.0 µM). Besides, the growth inhibition in test [3] (setting [7]) is 12%; in test [3] (setting [8]), 94% (active); in test [3] (at 50.0 µM), 99.7% (active); in test [4] (setting [7]), 21%; in test [4] (setting [8]), 43%; in test [4] (at 50.0 µM) it was 97.8% (active). Also, the growth inhibition in test [5] (setting [7]) was 67%; in test [5] (setting [8]), 93% (active); in test [5] (at 50.0 µM), 99.2% (active); in test [6] (setting [7]), 51%; in test [6] (setting [8]), 97% (active); in test [6] (at 50.0 µM), 99.7% (active).

Consider `OCC(O)C(O)C(O)C(O)c1cnn(-c2ccccc2)n1` (configuration not stated), for which the growth inhibition is 3% in test [1] (setting [7]); -4% in test [1] (setting [8]); 10.8% in test [1] (at 50.0 µM); -8% in test [2] (setting [7]); -24% in test [2] (setting [8]); 3.45% in test [2] (at 50.0 µM). Also, the growth inhibition in test [3] (setting [7]) is 3%; in test [3] (setting [8]), -5%; in test [3] (at 50.0 µM), 15.2%; in test [4] (setting [7]), -4%; in test [4] (setting [8]), -2%; in test [4] (at 50.0 µM), 14.2%. The growth inhibition in test [5] (setting [7]) is -3%; in test [5] (setting [8]), 2%; in test [5] (at 50.0 µM), -1.3%; in test [6] (setting [7]), -7%; in test [6] (setting [8]), -2%; in test [6] (at 50.0 µM), 18.9%.

For `CN(c1ccccc1)N(C)c1ccccc1`, the growth inhibition was -1% in test [1] (setting [7]); 22% in test [1] (setting [8]); 40.6% in test [1] (at 50.0 µM); -3% in test [2] (setting [7]); -1% in test [2] (setting [8]); -3.45% in test [2] (at 50.0 µM). Besides, the growth inhibition in test [3] (setting [7]) was -5%; in test [3] (setting [8]), -16%; in test [3] (at 50.0 µM), -17.4%; in test [4] (setting [7]), 8%; in test [4] (setting [8]), 15%; in test [4] (at 50.0 µM), -33.2%. The growth inhibition was 5% in test [5] (setting [7]); 5% in test [5] (setting [8]); -7.8% in test [5] (at 50.0 µM); 3% in test [6] (setting [7]); 26% in test [6] (setting [8]); 4% in test [6] (at 50.0 µM).

Regarding `COC(=O)/C(Br)=C(\Br)c1ccccc1`, the growth inhibition in test [1] (setting [7]) was 6%; in test [1] (setting [8]) it was 13%; in test [1] (at 50.0 µM) it was -11.4%; in test [2] (setting [7]) it was 6%; in test [2] (setting [8]), 6%; in test [2] (at 50.0 µM), 24.1%. Moreover, the growth inhibition in test [3] (setting [7]) is 14%; in test [3] (setting [8]) it was -6%; in test [3] (at 50.0 µM) it was 36.7%; in test [4] (setting [7]), 2%; in test [4] (setting [8]), 6%; in test [4] (at 50.0 µM), -18.6%. Also, the growth inhibition in test [5] (setting [7]) was 0%; in test [5] (setting [8]), 21%; in test [5] (at 50.0 µM), 52.8%; in test [6] (setting [7]), 22%; in test [6] (setting [8]) it was 40%; in test [6] (at 50.0 µM), 21.7%.
